This is part of a sample that, as a whole, favours compounds with a hit. Of some 83,000 tested, about 20% had one in any assay.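 Growth was measured after 48 h exposure to one concentration of compound in 96-well plates. Values under 10 count as active.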 The source made the active and inactive calls.
system: SF-268 CNS; assay: NCI-60 one-dose screen, 48 h (100 = growth as untreated, 0 = no growth, -100 = all killed); conditions: 10 µM unless noted

| SMILES | growth |
| --- | --- |
| FC(F)(F)c1cc(-c2nnc3n2N=C(Cl)CS3)cc(C(F)(F)F)c1 | 115% (inactive) |
| COc1ccc(/C=C/c2nc3ccccc3c(=O)n2-c2ccc(C#Cc3ccc(C(C)(C)C)cc3)cc2C)c(OC)c1 | 96.9% (inactive) |
| Cc1cc(O)c2cc3c(O)c(O)ccc3cc2c1 | 135% (inactive) |
| COc1ccc(-c2nc3ccccc3n3cccc23)cc1 | 109% (inactive) |
| CCOC(=O)c1cc(C(=O)OCC)c(C)nc1C | 108% (inactive) |
| CN1C(=O)N(C)C2C1NN=c1s/c(=C\c3ccc(Br)cc3)c(=O)n12 (configuration not stated) | 39.4% (inactive) |
| O=C1OCC2=C1C(c1ccccc1)c1cc3c(cc1N2CCO)OCO3 (configuration not stated) | 49% (inactive) |
| CCC1N=C(N)N=C(N)N1c1ccc(Cl)cc1 (configuration not stated) | 77.2% (inactive) |
| COc1cc(OC)cc(-c2ccc(-c3ccc(C(=N)N)s3)s2)c1 | -76.5% (active) |
| Cc1cccc(N=NC(=S)NNc2cccc(C)c2)c1 | 135% (inactive) |
| CCn1c(Cc2ccccc2Nc2c(Cl)cccc2Cl)nnc1SCC(=O)Nc1cccc(OC)c1 | 82.1% (inactive) |
| NC(=S)N1N=C(c2ccc(Cl)cc2)CC1c1cc2ccccc2[nH]c1=O (configuration not stated) | 112% (inactive) |
| CC(C)c1nc2ccccc2n1CC(=O)N/N=C/c1cccc(O)c1 | 99.2% (inactive) |
| COc1ccc(Oc2nc(Nc3ccc(N4CCOCC4)cc3)ncc2NC(=O)Nc2cccc(OC)c2)cc1 | 74.4% (inactive) |
| Clc1cccc(CNc2c3ccccc3nc3ccccc23)c1 | 60.6% (inactive) |
| O=C1OCC2=C1C(c1ccccc1)c1cc3c(cc1N2CCO)CCC3 (configuration not stated) | 39.2% (inactive) |
| C=C1C(=O)O[C@H]2[C@H]1CC/C(COC(=O)NCc1[nH]nc3ccccc13)=C\CC[C@@]1(C)O[C@@H]21 | 55.2% (inactive) |
| CC(=O)Oc1c(Cl)c(Cl)c(Cl)c(Cl)c1Cl | 96.1% (inactive) |
| CC(=O)Nc1c(Br)cc2c(c1Br)Cc1cc(Br)ccc1-2 | 69.9% (inactive) |
| Cc1ccc(C(CN(C)C)C(=O)c2ccccc2)cc1 (configuration not stated) | 25.9% (inactive) |

| SMILES | growth |
| --- | --- |
| CCOC(=O)C(CCCCC(NC(C)=O)(C(=O)OCC)C(=O)OCC)(NC(C)=O)C(=O)OCC | 100% (inactive) |
| O=[N+]([O-])c1ccc(SSc2ccc([N+](=O)[O-])cc2Cl)c(Cl)c1 | 103% (inactive) |
| COc1cc(/C=C2\CN(C(=O)OC(C)(C)C)C/C(=C\c3ccc(O)c(OC)c3)C2=O)ccc1O | 89.5% (inactive) |
| O=S1(=O)NCCN1CCNc1nccc(-c2c(-c3cccc(O)c3)nc3sccn23)n1 | 116% (inactive) |
| CNCCCn1c2c(c3ccc(Cl)cc3c1=O)C(=O)c1cc(OC)cnc1-2 | 34.7% (inactive) |
| O=C(/C=C/c1ccccc1)c1c[nH]c2ccccc2c1=O | -14.1% (active) |
| N=C(N)c1ccc(-c2ccc(-c3ccco3)o2)cc1F | 19.8% (inactive) |
| C[C@@H]1N=C(c2ccc3ccccc3c2)Nc2nc3ccccn3c2C1=O | 58% (inactive) |
| COc1ccc2[nH]cc(C3(c4c[nH]c5ccc(OC)cc45)C(=O)Nc4ccc(F)cc43)c2c1 | 53.9% (inactive) |
| CC(=O)Nc1ccc(/C=N/N2CCCCCC2)cc1 | 99.4% (inactive) |
| COc1cc(-c2nn(C(=O)NCCN3CCN(C)CC3)cc2-c2ccncc2)ccc1Cl | 46.2% (inactive) |
| COc1cc(C2CC(=O)Nc3c2cnn3C)cc(OC)c1OC (configuration not stated) | 112% (inactive) |
| COc1cc2c(c(OC)c1O)C(=O)C(OC)C(c1ccc(O)c(O)c1)O2 (configuration not stated) | 24.6% (inactive) |
| CCOC(=O)C1C(=O)C=C(c2ccccc2)CC1c1sc(N(C)Cc2ccccc2)nc1Cl (configuration not stated) | 89.6% (inactive) |
| CC(C)[C@@H]1C=C2CC[C@H]3[C@](C)(CN)CCC[C@]3(C)[C@H]2CC1 | 43.4% (inactive) |
| CC1(C)CN(CCNc2nccc(-c3c(-c4cccc(O)c4)nc4sccn34)n2)S(=O)(=O)N1 | 84% (inactive) |
| CCNC(=O)c1ccc2c(c1)nc(-c1ccc(Cl)cc1)n2-c1cc(C(C)(C)C)[nH]n1 | 51.6% (inactive) |
| CCc1c(C)c2ccc(O)c(-c3cc(-c4ccccc4)c(C#N)c(=O)[nH]3)c2oc1=O | 108% (inactive) |
| C=C(C)[C@@H]1CC[C@]2(C(=O)NS(=O)(=O)c3ccccc3)CC[C@]3(C)[C@H](CC[C@@H]4[C@@]5(C)CC[C@H](OC(=O)NS(=O)(=O)c6ccccc6)C(C)(C)[C@@H]5CC[C@]43C)[C@@H]12 | 41.4% (inactive) |

system: SF-295 CNS; assay: as above; conditions: 10 µM unless noted

| SMILES | growth |
| --- | --- |
| COc1ccc(/C=C/c2nc3ccccc3c(=O)n2-c2ccc(C#Cc3ccc(C(C)(C)C)cc3)cc2C)c(OC)c1 | 101% (inactive) |
| Cc1cc(O)c2cc3c(O)c(O)ccc3cc2c1 | 109% (inactive) |
| COc1ccc(-c2nc3ccccc3n3cccc23)cc1 | 114% (inactive) |
| CCOC(=O)c1cc(C(=O)OCC)c(C)nc1C | 107% (inactive) |
| CN1C(=O)N(C)C2C1NN=c1s/c(=C\c3ccc(Br)cc3)c(=O)n12 (configuration not stated) | 23.1% (inactive) |
| O=C1OCC2=C1C(c1ccccc1)c1cc3c(cc1N2CCO)OCO3 (configuration not stated) | -12.8% (active) |
| CCC1N=C(N)N=C(N)N1c1ccc(Cl)cc1 (configuration not stated) | 88.9% (inactive) |
| COc1cc(OC)cc(-c2ccc(-c3ccc(C(=N)N)s3)s2)c1 | -78.5% (active) |
| Cc1cccc(N=NC(=S)NNc2cccc(C)c2)c1 | 104% (inactive) |
| CCn1c(Cc2ccccc2Nc2c(Cl)cccc2Cl)nnc1SCC(=O)Nc1cccc(OC)c1 | 81.9% (inactive) |
| NC(=S)N1N=C(c2ccc(Cl)cc2)CC1c1cc2ccccc2[nH]c1=O (configuration not stated) | 108% (inactive) |
| CC(C)c1nc2ccccc2n1CC(=O)N/N=C/c1cccc(O)c1 | 103% (inactive) |
| COc1ccc(Oc2nc(Nc3ccc(N4CCOCC4)cc3)ncc2NC(=O)Nc2cccc(OC)c2)cc1 | 81.1% (inactive) |
| Clc1cccc(CNc2c3ccccc3nc3ccccc23)c1 | 20.8% (inactive) |
| O=C1OCC2=C1C(c1ccccc1)c1cc3c(cc1N2CCO)CCC3 (configuration not stated) | -21.8% (active) |
| C=C1C(=O)O[C@H]2[C@H]1CC/C(COC(=O)NCc1[nH]nc3ccccc13)=C\CC[C@@]1(C)O[C@@H]21 | 72.6% (inactive) |
| CC(=O)Oc1c(Cl)c(Cl)c(Cl)c(Cl)c1Cl | 97.7% (inactive) |
| CC(=O)Nc1c(Br)cc2c(c1Br)Cc1cc(Br)ccc1-2 | -18.8% (active) |
| Cc1ccc(C(CN(C)C)C(=O)c2ccccc2)cc1 (configuration not stated) | 85.6% (inactive) |

| SMILES | growth |
| --- | --- |
| CCOC(=O)C(CCCCC(NC(C)=O)(C(=O)OCC)C(=O)OCC)(NC(C)=O)C(=O)OCC | 99.3% (inactive) |
| O=[N+]([O-])c1ccc(SSc2ccc([N+](=O)[O-])cc2Cl)c(Cl)c1 | 97.2% (inactive) |
| COc1cc(/C=C2\CN(C(=O)OC(C)(C)C)C/C(=C\c3ccc(O)c(OC)c3)C2=O)ccc1O | 101% (inactive) |
| O=S1(=O)NCCN1CCNc1nccc(-c2c(-c3cccc(O)c3)nc3sccn23)n1 | 93.2% (inactive) |
| CNCCCn1c2c(c3ccc(Cl)cc3c1=O)C(=O)c1cc(OC)cnc1-2 | 14.6% (inactive) |
| O=C(/C=C/c1ccccc1)c1c[nH]c2ccccc2c1=O | -51.7% (active) |
| N=C(N)c1ccc(-c2ccc(-c3ccco3)o2)cc1F | -27% (active) |
| C[C@@H]1N=C(c2ccc3ccccc3c2)Nc2nc3ccccn3c2C1=O | 14.9% (inactive) |
| COc1ccc2[nH]cc(C3(c4c[nH]c5ccc(OC)cc45)C(=O)Nc4ccc(F)cc43)c2c1 | 56.7% (inactive) |
| CC(=O)Nc1ccc(/C=N/N2CCCCCC2)cc1 | 94.3% (inactive) |
| COc1cc(-c2nn(C(=O)NCCN3CCN(C)CC3)cc2-c2ccncc2)ccc1Cl | 88.2% (inactive) |
| COc1cc(C2CC(=O)Nc3c2cnn3C)cc(OC)c1OC (configuration not stated) | 105% (inactive) |
| COc1cc2c(c(OC)c1O)C(=O)C(OC)C(c1ccc(O)c(O)c1)O2 (configuration not stated) | -6.27% (active) |
| CCOC(=O)C1C(=O)C=C(c2ccccc2)CC1c1sc(N(C)Cc2ccccc2)nc1Cl (configuration not stated) | 94.4% (inactive) |
| CC(C)[C@@H]1C=C2CC[C@H]3[C@](C)(CN)CCC[C@]3(C)[C@H]2CC1 | 54.8% (inactive) |
| CC1(C)CN(CCNc2nccc(-c3c(-c4cccc(O)c4)nc4sccn34)n2)S(=O)(=O)N1 | 92.9% (inactive) |
| CCNC(=O)c1ccc2c(c1)nc(-c1ccc(Cl)cc1)n2-c1cc(C(C)(C)C)[nH]n1 | 16.4% (inactive) |
| CCc1c(C)c2ccc(O)c(-c3cc(-c4ccccc4)c(C#N)c(=O)[nH]3)c2oc1=O | 97.4% (inactive) |
| C=C(C)[C@@H]1CC[C@]2(C(=O)NS(=O)(=O)c3ccccc3)CC[C@]3(C)[C@H](CC[C@@H]4[C@@]5(C)CC[C@H](OC(=O)NS(=O)(=O)c6ccccc6)C(C)(C)[C@@H]5CC[C@]43C)[C@@H]12 | 1.73% (active) |
